Assay results: publication PMC7862700, “An all-to-all approach to the identification of sequence-specific readers for epigenetic DNA modifications on cytosine”

Legend:
Experiment in all cases: DAPPL (digital affinity profiling via proximity ligation, sequencing); 10 mM Tris-HCl pH 7.5, 50 mM NaCl, 1 mM DTT, 4% glycerol, room temperature, 30 min; GST-TFs on glutathione beads, 16-mer random dsDNA library, 0.1% formaldehyde crosslink after washing; high values mean tight binding
Conditions in all cases: protein: recombinant; tags: N-terminal GST; dsDNA, one strand shown
FLI1 = target: T1, FLI1 (Homo sapiens, UniProt Q01543 1-452)
T1 sequence: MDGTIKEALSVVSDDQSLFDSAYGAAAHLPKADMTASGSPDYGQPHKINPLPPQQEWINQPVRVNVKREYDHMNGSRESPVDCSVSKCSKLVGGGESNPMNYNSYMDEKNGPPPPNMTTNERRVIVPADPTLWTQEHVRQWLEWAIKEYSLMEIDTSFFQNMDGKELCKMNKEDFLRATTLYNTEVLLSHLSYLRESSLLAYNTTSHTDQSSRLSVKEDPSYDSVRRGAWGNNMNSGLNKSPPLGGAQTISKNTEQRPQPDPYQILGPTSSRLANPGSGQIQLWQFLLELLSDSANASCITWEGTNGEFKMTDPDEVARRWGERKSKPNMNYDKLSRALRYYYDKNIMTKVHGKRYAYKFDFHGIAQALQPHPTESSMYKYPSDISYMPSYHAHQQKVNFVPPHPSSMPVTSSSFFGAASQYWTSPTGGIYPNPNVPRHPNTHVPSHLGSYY
How it was run: (§1)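 After expression in yeast as GST fusions, human transcription factors were bound to glutathione beads, DNA-barcoded and mixed with a tag-only sample. The pools were incubated with 200 nmole of a 16-mer random double-stranded DNA library in Tris/NaCl/DTT/glycerol buffer (30 min, room temperature), washed and crosslinked with 0.1% formaldehyde. Proximity ligation with BsaI/T4 ligase ran for 1 h at 37 °C, before PCR amplification and sequencing on an Illumina NextSeq500. Binding signal is a hexamer's read frequency for a factor divided by its frequency for the tag-only sample.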

ELK1 = target: T2, ELK1 (Homo sapiens, UniProt P19419 1-428)
T2 sequence: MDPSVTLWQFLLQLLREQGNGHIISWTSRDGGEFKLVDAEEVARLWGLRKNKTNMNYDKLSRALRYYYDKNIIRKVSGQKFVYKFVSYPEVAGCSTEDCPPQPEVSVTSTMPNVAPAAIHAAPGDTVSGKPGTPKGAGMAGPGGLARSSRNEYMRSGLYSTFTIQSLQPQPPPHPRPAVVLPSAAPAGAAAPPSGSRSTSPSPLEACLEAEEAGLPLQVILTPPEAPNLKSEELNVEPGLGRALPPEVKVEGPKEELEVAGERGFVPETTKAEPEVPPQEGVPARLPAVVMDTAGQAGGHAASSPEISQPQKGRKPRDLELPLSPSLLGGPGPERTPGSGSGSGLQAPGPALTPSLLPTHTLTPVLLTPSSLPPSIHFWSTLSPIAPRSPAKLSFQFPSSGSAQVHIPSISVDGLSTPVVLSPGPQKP
How it was run: as §1

GABPA = target: T3, GABPA (Homo sapiens, UniProt Q06546 1-454)
T3 sequence: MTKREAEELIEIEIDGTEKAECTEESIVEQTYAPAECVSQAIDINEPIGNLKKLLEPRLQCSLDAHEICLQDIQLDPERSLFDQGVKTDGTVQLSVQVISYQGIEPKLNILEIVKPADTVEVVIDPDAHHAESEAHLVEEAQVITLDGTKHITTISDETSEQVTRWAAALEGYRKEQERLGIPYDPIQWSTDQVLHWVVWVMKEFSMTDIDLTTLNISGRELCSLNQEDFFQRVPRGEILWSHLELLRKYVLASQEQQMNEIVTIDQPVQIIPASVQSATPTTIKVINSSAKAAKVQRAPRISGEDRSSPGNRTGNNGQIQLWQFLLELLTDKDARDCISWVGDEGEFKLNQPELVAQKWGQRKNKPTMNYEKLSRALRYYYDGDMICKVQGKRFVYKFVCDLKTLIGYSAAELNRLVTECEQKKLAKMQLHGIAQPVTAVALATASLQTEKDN
How it was run: as §1

ERG = target: T4, ERG (Homo sapiens, UniProt P11308 1-479)
T4 sequence: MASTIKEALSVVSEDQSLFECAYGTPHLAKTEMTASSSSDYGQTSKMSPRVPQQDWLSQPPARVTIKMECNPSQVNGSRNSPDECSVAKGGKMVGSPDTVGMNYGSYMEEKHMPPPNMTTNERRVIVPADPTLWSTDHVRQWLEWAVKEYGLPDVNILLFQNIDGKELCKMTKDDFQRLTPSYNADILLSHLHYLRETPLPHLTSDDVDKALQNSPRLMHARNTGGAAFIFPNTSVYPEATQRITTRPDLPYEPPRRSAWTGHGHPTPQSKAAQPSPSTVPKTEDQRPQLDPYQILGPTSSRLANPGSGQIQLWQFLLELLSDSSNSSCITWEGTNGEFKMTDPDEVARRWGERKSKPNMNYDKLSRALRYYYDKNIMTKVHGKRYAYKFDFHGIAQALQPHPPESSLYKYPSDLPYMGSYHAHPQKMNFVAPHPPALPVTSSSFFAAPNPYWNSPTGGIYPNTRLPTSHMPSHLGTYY
How it was run: as §1

ELF1 = ELF1 (Homo sapiens, UniProt P32519 1-619)
How it was run: as §1

EHF = target: T5, EHF (Homo sapiens, UniProt Q9NZC4 1-300)
T5 sequence: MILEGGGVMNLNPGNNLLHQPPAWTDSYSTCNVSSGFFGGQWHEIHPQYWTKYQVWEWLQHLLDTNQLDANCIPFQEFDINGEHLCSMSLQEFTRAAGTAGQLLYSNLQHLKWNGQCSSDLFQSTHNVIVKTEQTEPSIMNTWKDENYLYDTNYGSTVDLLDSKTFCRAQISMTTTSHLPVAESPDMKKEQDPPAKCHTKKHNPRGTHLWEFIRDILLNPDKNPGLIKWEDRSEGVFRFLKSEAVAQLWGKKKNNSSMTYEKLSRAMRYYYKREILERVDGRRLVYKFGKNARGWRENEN
How it was run: as §1

SPI1 = SPI1 (Homo sapiens, UniProt P17947 1-270)
How it was run: as §1

SPIB = SPIB (Homo sapiens, UniProt Q01892 1-262)
How it was run: as §1

ELK3 = target: T6, ELK3 (Homo sapiens, UniProt P41970 1-407)
T6 sequence: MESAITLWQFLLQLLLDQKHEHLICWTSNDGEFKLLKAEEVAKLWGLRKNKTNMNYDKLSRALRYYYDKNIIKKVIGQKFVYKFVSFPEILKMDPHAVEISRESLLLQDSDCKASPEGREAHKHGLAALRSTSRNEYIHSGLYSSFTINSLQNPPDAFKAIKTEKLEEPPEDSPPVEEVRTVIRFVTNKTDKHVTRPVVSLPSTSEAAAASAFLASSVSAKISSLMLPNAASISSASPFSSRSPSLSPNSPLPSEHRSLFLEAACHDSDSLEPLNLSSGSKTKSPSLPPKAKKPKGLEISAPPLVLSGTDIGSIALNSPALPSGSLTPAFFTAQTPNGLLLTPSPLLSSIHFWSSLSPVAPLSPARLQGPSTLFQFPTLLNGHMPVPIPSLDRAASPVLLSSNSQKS
How it was run: as §1

FEV = target: T7, FEV (Homo sapiens, UniProt Q99581 1-238)
T7 sequence: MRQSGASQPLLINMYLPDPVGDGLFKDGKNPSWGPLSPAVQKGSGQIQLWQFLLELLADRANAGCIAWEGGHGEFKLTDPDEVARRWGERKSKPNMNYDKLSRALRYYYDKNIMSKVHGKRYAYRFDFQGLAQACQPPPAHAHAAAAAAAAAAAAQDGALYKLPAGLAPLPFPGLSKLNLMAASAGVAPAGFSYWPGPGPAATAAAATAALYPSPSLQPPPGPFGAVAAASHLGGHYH
How it was run: as §1

ETV5 = ETV5 (Homo sapiens, UniProt P41161 1-510)
How it was run: as §1

SPIC = target: T8, SPIC (Homo sapiens, UniProt Q8N5J4 1-248)
T8 sequence: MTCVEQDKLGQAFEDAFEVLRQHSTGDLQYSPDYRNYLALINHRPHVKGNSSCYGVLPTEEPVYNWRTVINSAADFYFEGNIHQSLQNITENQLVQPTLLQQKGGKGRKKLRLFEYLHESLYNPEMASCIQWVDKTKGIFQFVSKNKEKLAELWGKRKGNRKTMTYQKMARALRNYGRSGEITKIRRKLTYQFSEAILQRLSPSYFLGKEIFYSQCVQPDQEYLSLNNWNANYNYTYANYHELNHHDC
How it was run: as §1

ELF4 = ELF4 (Homo sapiens, UniProt Q99607 1-663)
How it was run: as §1

ELK4 = target: T9, ELK4 (Homo sapiens, UniProt P28324-2 1-405)
T9 sequence: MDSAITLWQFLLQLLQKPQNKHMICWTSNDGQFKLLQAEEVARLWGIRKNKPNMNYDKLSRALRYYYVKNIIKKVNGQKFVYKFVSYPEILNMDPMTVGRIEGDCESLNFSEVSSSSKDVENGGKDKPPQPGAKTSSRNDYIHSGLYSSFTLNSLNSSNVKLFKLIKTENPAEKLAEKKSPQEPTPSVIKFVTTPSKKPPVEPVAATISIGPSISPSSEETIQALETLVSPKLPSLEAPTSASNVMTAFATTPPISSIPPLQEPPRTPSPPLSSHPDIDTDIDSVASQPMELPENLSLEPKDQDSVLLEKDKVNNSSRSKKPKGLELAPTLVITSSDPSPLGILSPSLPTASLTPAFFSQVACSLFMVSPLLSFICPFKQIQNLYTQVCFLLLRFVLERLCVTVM
How it was run: as §1

ETV2 = target: T10, ETV2 (Homo sapiens, UniProt O00321 1-342)
T10 sequence: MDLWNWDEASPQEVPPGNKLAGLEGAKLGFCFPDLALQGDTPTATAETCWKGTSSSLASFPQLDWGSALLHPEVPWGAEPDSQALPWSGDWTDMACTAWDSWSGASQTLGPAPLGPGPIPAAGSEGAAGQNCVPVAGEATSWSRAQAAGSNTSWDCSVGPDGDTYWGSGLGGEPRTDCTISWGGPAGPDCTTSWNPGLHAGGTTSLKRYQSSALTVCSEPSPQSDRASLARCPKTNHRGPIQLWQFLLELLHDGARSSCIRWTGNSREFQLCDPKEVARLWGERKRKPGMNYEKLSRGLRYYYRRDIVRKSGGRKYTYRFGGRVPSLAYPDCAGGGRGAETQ
How it was run: as §1

ELF3 = target: T11, ELF3 (Homo sapiens, UniProt P78545 1-371)
T11 sequence: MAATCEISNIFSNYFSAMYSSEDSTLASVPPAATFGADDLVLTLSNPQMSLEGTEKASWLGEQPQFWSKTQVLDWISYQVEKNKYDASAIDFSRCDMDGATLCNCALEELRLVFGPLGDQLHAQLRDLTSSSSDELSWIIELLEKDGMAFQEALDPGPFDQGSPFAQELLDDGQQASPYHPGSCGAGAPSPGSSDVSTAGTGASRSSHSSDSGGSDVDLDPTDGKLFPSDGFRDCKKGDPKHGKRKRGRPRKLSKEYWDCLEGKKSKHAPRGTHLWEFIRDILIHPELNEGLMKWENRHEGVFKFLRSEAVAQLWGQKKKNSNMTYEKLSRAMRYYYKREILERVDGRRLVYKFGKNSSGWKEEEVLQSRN
How it was run: as §1

ETV1 = ETV1 (Homo sapiens, UniProt P50549 1-477)
How it was run: as §1

Sequence of SPIB (Q01892 whole entry): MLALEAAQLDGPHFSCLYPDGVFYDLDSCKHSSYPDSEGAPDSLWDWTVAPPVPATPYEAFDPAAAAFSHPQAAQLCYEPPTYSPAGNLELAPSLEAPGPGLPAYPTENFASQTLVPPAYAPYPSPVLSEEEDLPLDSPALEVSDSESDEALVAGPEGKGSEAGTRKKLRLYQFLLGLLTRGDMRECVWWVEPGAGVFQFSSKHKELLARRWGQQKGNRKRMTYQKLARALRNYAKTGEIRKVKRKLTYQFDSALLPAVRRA
Sequence of ELF4 (Q99607 whole entry): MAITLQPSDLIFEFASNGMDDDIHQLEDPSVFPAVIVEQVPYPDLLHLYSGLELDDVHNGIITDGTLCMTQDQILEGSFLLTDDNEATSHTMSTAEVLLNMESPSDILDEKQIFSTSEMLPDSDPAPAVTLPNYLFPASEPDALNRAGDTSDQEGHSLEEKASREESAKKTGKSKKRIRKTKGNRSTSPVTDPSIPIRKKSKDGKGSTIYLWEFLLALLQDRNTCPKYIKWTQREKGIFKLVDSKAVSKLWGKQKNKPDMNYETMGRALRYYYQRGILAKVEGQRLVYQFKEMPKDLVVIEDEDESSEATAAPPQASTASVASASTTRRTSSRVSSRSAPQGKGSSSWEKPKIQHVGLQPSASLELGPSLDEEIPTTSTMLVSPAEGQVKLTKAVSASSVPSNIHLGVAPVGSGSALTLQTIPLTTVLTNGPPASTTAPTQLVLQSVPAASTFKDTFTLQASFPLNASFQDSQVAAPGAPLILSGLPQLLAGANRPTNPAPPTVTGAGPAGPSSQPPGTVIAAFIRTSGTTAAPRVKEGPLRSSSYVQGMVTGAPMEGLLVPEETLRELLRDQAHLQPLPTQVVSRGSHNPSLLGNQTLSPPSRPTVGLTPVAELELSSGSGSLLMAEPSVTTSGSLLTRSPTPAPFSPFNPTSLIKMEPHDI
Sequence of ETV1 (P50549 whole entry): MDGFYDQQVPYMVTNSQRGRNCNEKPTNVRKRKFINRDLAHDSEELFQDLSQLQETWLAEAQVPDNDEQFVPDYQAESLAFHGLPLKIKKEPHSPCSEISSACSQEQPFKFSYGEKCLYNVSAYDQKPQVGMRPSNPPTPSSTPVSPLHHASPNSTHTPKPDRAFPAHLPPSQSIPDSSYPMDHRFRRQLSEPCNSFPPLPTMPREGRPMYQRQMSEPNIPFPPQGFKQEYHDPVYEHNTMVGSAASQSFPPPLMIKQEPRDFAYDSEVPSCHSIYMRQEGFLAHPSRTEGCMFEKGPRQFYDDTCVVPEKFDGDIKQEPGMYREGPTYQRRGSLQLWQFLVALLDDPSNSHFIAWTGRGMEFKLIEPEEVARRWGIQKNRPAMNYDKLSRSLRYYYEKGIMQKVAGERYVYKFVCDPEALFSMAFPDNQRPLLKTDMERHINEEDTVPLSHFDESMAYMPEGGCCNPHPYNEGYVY
Sequence of ELF1 (P32519 whole entry): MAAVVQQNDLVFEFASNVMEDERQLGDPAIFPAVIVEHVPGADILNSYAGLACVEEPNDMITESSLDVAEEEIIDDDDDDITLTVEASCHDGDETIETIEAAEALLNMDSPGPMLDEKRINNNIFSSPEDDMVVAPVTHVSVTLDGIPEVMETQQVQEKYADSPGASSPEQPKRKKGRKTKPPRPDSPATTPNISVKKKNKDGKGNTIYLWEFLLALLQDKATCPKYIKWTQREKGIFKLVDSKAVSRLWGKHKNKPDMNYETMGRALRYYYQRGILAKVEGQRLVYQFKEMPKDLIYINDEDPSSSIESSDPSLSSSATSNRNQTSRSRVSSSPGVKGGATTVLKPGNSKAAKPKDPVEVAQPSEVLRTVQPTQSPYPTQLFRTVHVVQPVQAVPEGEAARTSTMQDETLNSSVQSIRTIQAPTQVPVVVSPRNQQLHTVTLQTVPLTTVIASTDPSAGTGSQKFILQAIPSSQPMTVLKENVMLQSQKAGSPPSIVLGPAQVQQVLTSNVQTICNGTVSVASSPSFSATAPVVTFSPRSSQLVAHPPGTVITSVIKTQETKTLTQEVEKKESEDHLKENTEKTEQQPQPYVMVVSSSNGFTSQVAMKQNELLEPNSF
Sequence of ETV5 (P41161 whole entry): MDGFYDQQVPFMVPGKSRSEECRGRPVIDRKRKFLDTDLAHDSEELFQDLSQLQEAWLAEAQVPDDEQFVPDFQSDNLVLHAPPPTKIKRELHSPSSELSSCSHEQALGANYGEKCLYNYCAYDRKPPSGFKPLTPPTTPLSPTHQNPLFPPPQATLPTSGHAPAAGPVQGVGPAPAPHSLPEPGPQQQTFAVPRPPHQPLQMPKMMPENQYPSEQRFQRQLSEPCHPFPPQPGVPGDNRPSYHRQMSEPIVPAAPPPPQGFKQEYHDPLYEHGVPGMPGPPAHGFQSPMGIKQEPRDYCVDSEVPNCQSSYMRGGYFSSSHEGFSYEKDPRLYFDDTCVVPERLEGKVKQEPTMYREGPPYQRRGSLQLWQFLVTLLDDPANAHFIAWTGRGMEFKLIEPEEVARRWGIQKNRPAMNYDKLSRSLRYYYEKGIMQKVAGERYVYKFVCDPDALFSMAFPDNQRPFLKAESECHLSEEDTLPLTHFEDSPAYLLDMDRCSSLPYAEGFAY

CCATAC
binding signal (FLI1): 1.23 fold enrichment (6-mer frequency, TF over GST control)
binding signal (ELK1): 1.07 fold enrichment (6-mer frequency, TF over GST control)
binding signal (GABPA): 1.16 fold enrichment (6-mer frequency, TF over GST control)
binding signal (ERG): 1.08 fold enrichment (6-mer frequency, TF over GST control)
binding signal (ELF1): 1.18 fold enrichment (6-mer frequency, TF over GST control)
binding signal (EHF): 1.19 fold enrichment (6-mer frequency, TF over GST control)
binding signal (SPI1): 1.18 fold enrichment (6-mer frequency, TF over GST control)
binding signal (SPIB): 1.15 fold enrichment (6-mer frequency, TF over GST control)
binding signal (ELK3): 1.2 fold enrichment (6-mer frequency, TF over GST control)
binding signal (FEV): 1.16 fold enrichment (6-mer frequency, TF over GST control)
binding signal (ETV5): 1.16 fold enrichment (6-mer frequency, TF over GST control)
binding signal (SPIC): 1.13 fold enrichment (6-mer frequency, TF over GST control)
binding signal (ELF4): 1.27 fold enrichment (6-mer frequency, TF over GST control)
binding signal (ELK4): 1.14 fold enrichment (6-mer frequency, TF over GST control)
binding signal (ETV2): 1.06 fold enrichment (6-mer frequency, TF over GST control)
binding signal (ELF3): 1.06 fold enrichment (6-mer frequency, TF over GST control)
binding signal (ETV1): 1.15 fold enrichment (6-mer frequency, TF over GST control)
